Screens: PubChem, National Center for Advancing Translational Sciences (NCATS)
Rows were chosen to be rich in hits. Some 2.5% of all compounds tested hit in one or more screens of this group.
D2 antag = HTS Assay for Allosteric Antagonists of the Human D2 Dopamine Receptor: Primary Screen for Antagonists; 2% of 340,000 active; inhibition, % at 10 µM; AID 485344, 2010; HEK293 TREx D2 cells, calcium flux, dopamine EC80; in the data active = inhibition above about 30%; inactive = below that, where a call was filed; note: 0% is about no effect
Target sequence (P14416 whole entry, looked up): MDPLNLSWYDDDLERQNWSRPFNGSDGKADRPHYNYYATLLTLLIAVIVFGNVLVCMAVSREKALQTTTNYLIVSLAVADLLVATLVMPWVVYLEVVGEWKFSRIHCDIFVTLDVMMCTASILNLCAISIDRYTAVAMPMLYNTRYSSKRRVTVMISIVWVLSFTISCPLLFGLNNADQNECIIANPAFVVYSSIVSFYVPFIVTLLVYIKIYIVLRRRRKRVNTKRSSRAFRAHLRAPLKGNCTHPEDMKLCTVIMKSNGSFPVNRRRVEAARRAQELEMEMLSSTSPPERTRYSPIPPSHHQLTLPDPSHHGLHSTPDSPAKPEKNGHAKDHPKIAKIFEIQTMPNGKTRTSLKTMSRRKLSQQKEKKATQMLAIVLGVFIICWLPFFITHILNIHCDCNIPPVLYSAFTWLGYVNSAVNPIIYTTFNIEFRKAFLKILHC
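Tetracycline-induced HEK293 TREx cells expressing D2 receptor forced-coupled to calcium signalling, loaded with no-wash calcium dye. Compounds added and calcium flux read 180 s, then dopamine added at EC80 and read a further 180 s.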
D2 PAM-1 = Beta-Arrestin HTS for Positive Allosteric Modulators of the Human D2 Dopamine Receptor: Potentiators; 0.23% of 360,000 active; D(2) dopamine receptor (Homo sapiens), P14416; AID 624464, 2012; DiscoveRx D2 beta-arrestin cells, luminescence, 90 min; 100% = 57 uM dopamine signal; potentiation, % (test concentration not listed); in the data active = potentiation above about 50%; inconclusive = mostly about 30% to 49%
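D2 cells co-treated with compound plus 50 nM dopamine (EC20) for 90 min at 37 deg C to detect potentiation. Beta-arrestin recruitment was read as enzyme-fragment luminescence after 1 h at ambient temperature. Full response was set by 57 uM dopamine.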
D2 ag-1 = HTS Assay for Allosteric Agonists of the Human D2 Dopamine Receptor: Primary Screen for Agonists | D(2) dopamine receptor (Homo sapiens), P14416 | HEK293 T-REx D2 cells, calcium flux agonist mode | activation, % at 2 µM | 0.53% of 340,000 active | AID 485358, 2010;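 active = activation over 3 SD above normal in the single-dose calcium agonist read, cut at about 30% in these data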; note: 0% is about no effect
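Agonism scored from kinetic calcium signal (1 read/sec, 180 s) following compound pin transfer, after a 10 s baseline. Cells: HEK293 Trex line expressing inducible D2 receptor coupled to calcium, dye-loaded after overnight culture at 30 C.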
D2 ag-2 = Beta-Arrestin HTS for Positive Allosteric Modulators of the Human D2 Dopamine Receptor: Agonists | D(2) dopamine receptor (Homo sapiens), P14416 | DiscoveRx PathHunter D2 beta-arrestin, luminescence, 90 min; 100% = 57 uM dopamine signal | activation, % (concentration not given with the values) | 0.084% of 360,000 active; in the data active = activation above about 40%; inconclusive = between about 15% and that limit
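DiscoveRx PathHunter D2 beta-arrestin cells (2,100/well) attached overnight, then compound-stimulated 90 min at 37 C in HBSS/10 mM HEPES/0.1% Tween-20 buffer; beta-galactosidase complementation read by luminescence after 1 h at ambient temperature. Dopamine 57 uM final (EC100) as control.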
Apoferritin bind = qHTS Assay for Identification of Novel General Anesthetics; Ferritin light chain (Equus caballus), P02791; AID 485281, 2010; 0.074% of 350,000 active; apoferritin/1-aminoanthracene competitive binding, fluorescence; Potency, µM (doses to about 77.5 µM), for the others: at the highest dose activity change, negative = displacement, hits mostly inhibitors; active = well fitted inhibition curve with a large enough effect; inconclusive = small, poorly fitted or top-dose-only effect; inactive = no such curve, though single readings can be large or run the other way; note: potency is the fitted concentration of half-maximal effect; % is set by controls: 0 for no effect and ±100 for the full control effect; nearly all actives have a fitted effect of over 20% in size
Target sequence (P02791 2-175 limits assumed): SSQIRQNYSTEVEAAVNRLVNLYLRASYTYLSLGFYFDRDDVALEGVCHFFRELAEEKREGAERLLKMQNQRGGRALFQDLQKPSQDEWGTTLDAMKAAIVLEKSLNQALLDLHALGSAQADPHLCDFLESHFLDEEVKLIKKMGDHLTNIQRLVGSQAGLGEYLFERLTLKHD
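Probe: 1-aminoanthracene (50% saturated, PBS). Protein: horse-spleen apoferritin, 10 uM. Incubation: 10 min, room temperature. Detection: 380 nm excitation, 535 nm emission. Analysis: normalized response, four-parameter Hill.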
D2 PAM-2 = HTS Assay for Positive Allosteric Modulators of the Human D2 Dopamine Receptor: Primary Screen for Potentiators; D(2) dopamine receptor (Homo sapiens), P14416; HEK293 T-REx D2, calcium flux, EC20 dopamine potentiation; potentiation, % at 10 µM; 0.34% of 340,000 active;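 active = potentiation over 3 SD above the plate norm, cut at about 30% in these data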; note: 0% is about no effect
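Potentiation of an EC20 dopamine calcium response measured kinetically over 180 s, after a preceding 180 s compound-only read flagging agonists. Cells: inducible Hek293 Trex D2 line, 4000/well, cultured overnight at 30 C before dye loading.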
Active calls of the source: *; ? = inconclusive; / = no result given.

SMILES | D2 antag | D2 PAM-1 | D2 ag-1 | D2 ag-2 | Apoferritin bind | D2 PAM-2
Clc1ccc(CNc2cnccn2)cc1 | / | -5.1 | / | -2.9 | ? | /
O=C(O)c1nccnc1C(=O)NCc1csc2ccc(Cl)cc12 | 1.2 | -15.8 | 0.6 | -3.8 | 1.5% | -0.7
Cc1nn(C(=O)c2cc3sccc3[nH]2)c(C)c1C | 33.6* | -3.5 | -0.1 | -0.4 | 5.6% | -2.5
CCOC(=O)c1ccc(NC(=O)Oc2ccccc2)cc1 | -2.2 | -3.6 | 0.9 | 0.2 | -13.2% | 33.3*
COc1ccccc1NC(=O)C1CCN(S(=O)(=O)c2cccs2)CC1 | 13.1 | -12.6 | -0.8 | -4.9 | / | -2.2
COc1nc(C)ccc1-c1noc(-c2ccncc2)n1 | -19.9 | -7.6 | 0.2 | -1.4 | 4.4% | 37.9*
Cc1ccc(C(=O)Nc2cccc(C(F)(F)F)c2)cc1Nc1cnccn1 | 58.6* | -28.6 | 0.2 | -2.2 | 2.2% | -0.4
COc1ccccc1NC(=O)N1CCN(c2ccc3nnc(-c4ccc(F)cc4)n3n2)CC1 | 4.4 | -0.5 | -0.1 | 6.2 | -17.3% | -1.3
COc1ccc(/C=C/C(=O)OCC(=O)c2c[nH]c3ccccc23)cc1 | 6.4 | 0.0 | -0.2 | 0.8 | / | -3.8
COc1ccc(N2CCN(C(c3cccs3)C(C)NC(=O)C(=O)N3CCOCC3)CC2)cc1 (stereo unspecified) | -15.0 | 1.1 | -1.3 | -0.6 | -1.0% | -3.9
CC(=O)c1cccc(NC(=O)COC(=O)CCc2ccc(S(=O)(=O)N3CCOCC3)cc2)c1 | -31.3 | -6.9 | 0.4 | 4.6 | -11.9% | -16.4
Cc1ccc(OCCCCN2CCC(C)CC2)cc1 | 48.9* | -15.8 | 1.2 | 2.1 | 5.1% | -20.5
CC1(C)CC(=O)c2cc(OCC(=O)NCCCN3CCN(c4ccccc4F)CC3)ccc2O1 | 81.8* | 3.7 | 77.8* | ? | 27.8% | -25.3
O=C(NCc1ccc2c(c1)OCO2)Nc1cccc2ccccc12 | -9.8 | -6.7 | -0.2 | -4.5 | -4.4% | -18.5
CCN1CCN(c2oc(-c3ccccc3)nc2S(=O)(=O)c2ccc(C)cc2)CC1 | 47.2* | -36.0 | -0.2 | -1.4 | / | -24.1
Cc1ccc(C)c(OCCCN2CCc3ccccc3C2)c1 | 70.4* | -27.0 | 0.1 | 4.2 | -11.8% | -19.3
CCOc1ccc(NC(=O)CN(C)Cc2cc(=O)n3c(-c4ccccc4)csc3n2)cc1OCC | 40.6* | -4.1 | 1.4 | -3.3 | ? | 4.0
Cc1ccc(S(=O)(=O)N2CCOCC2)cc1NC(=O)CNCc1ccccc1Cl | -0.4 | 14.5 | 39.1* | 8.3 | / | 9.0
CC(=O)c1c(C)[nH]c(C(=O)COC(=O)C2CC2)c1C | 32.4* | 1.4 | -3.0 | 1.5 | -6.0% | -1.5
CC1CCCN(CCCNC(=O)c2ccc3c(c2)N(Cc2cccc(Cl)c2)C(=O)c2ccccc2S3(=O)=O)C1 (stereo unspecified) | / | / | -0.3 | / | -7.1% | -5.8
COCCNC(=S)N(CCc1c(C)[nH]c2ccc(C)cc12)Cc1cc(OC)c(OC)c(OC)c1 | 31.3* | 4.0 | -0.1 | 4.3 | -0.4% | 4.2
CC(=O)CC(C)(C)Nc1nc2cc([N+](=O)[O-])ccc2o1 | -8.5 | -12.3 | -0.1 | -4.1 | ? | -15.2
COC(=O)c1sccc1NC(=O)/C=C/c1ccc(Cl)cc1Cl | -11.2 | -0.3 | -0.1 | -0.5 | -5.4% | 6.3
COc1ccc(OC)c(-c2nn(-c3ccccc3)cc2C(=O)NCC(c2ccco2)N2CCCC2)c1 (stereo unspecified) | 36.5* | -35.4 | 0.2 | -3.3 | / | -20.3
COc1ccccc1-n1nnnc1SCc1ccccc1 | 11.6 | -17.3 | -0.9 | 5.1 | 4.6% | -6.1
SMILES | D2 antag | D2 PAM-1 | D2 ag-1 | D2 ag-2 | Apoferritin bind | D2 PAM-2
O=C1NC2(CCCCC2)C(=O)N1Cc1cc(=O)n2ccsc2n1 | -20.1 | 0.5 | 0.2 | -1.7 | -1.9% | 19.3
CCOC(=O)Nc1sc(C(=O)N(CC)CC)c(C)c1C(=O)OCC | -11.1 | -10.8 | 0.6 | -5.9 | 2.2% | 45.0*
NC(=O)c1cccc2c3c([nH]c12)CCCC3 | -5.8 | -17.3 | -0.2 | -3.1 | ? | -3.6
C=CCNC(=O)c1ccccc1CCc1ccccc1 | 3.1 | -4.7 | -0.2 | -6.5 | -10.7% | -9.3
CC1CCCC(NC(=O)CC2Nc3ccccc3NC2=O)C1C (stereo unspecified) | 30.5* | -5.1 | -0.2 | -2.4 | ? | -0.3
CCNC(=O)c1cc(Cl)ccc1OC | -0.2 | 11.1 | -0.9 | 2.2 | -2.1% | 12.6
COc1ccc(C(=O)Nc2ccc(C(=O)N3CCC(C)CC3)cc2)cc1OC | 3.3 | -7.0 | -0.9 | -0.6 | -13.3% | 2.0
CCc1nn(C(C)C(=O)NCCN2CCCCCC2)c(=O)c2cc3occc3n12 (stereo unspecified) | 6.2 | -21.5 | 0.2 | -2.2 | -9.1% | -12.2
NC(=O)C1CCN(C(=O)NC2CC(=O)N(c3ccc4c(c3)OCCO4)C2)CC1 (stereo unspecified) | 45.6* | -31.0 | 0.0 | -8.8 | / | -8.4
Cc1cc(C)cc(NC(=O)C2CC3CCC2C3)c1 (stereo unspecified) | 55.7* | -2.3 | -1.7 | -2.2 | ? | -16.5
COc1ccc(S(=O)(=O)Nc2ccc(-c3ccc(N4CCCC4)nn3)cc2)cc1F | / | / | -0.8 | / | 3.5% | -1.5
Cc1oc2c(c1C(=O)c1ccccc1)C(=O)C(=O)c1ccccc1-2 | -27.4 | 11.6 | 2.7 | ? | ? | 0.3
CCOC(=O)Cc1c(C)nc2c(-c3cccc(Br)c3)c[nH]n2c1=O | -9.6 | -16.1 | -0.2 | -1.5 | -11.5% | -14.3
O=C1N(CN2CCN(c3cccc(Cl)c3)CC2)c2ccccc2C12OCCCO2 | 33.4* | -17.1 | 1.0 | -1.1 | -0.8% | -21.7
CCCC(=O)N=C1SC2CS(=O)(=O)CC2N1c1ccc(-c2nc3ccc(C)cc3s2)cc1 (stereo unspecified) | -18.0 | -3.6 | 0.3 | 1.2 | -7.0% | -5.0
COc1ccc(CCNC(=O)COc2ccc(S(=O)(=O)NC3CCCCC3)cc2Cl)cc1 | -6.1 | -2.4 | 1.0 | 3.3 | 30.1% | 33.7*
C[C@H](NC(=O)c1ccccc1)C(=O)N1CCN(c2ccccc2)CC1 | 30.4* | -2.8 | -0.3 | 0.8 | -3.5% | -2.6
CN1/C(=C\C(=O)C[n+]2ccc(C(=O)c3ccccc3)cc2)C(C)(C)c2ccccc21 | 15.3 | 53.2* | 1.6 | 6.1 | ? | -3.2
COc1ccc(Cn2cnc3sccc3c2=O)cc1 | 5.4 | -6.9 | 0.5 | -2.7 | -13.6% | 16.5
COc1ccc(CNC(=O)c2cc3cc4cc(OC)ccc4nc3o2)cc1 | / | / | -0.1 | / | -1.3% | -5.6
